Data: ChEMBL document CHEMBL3988442, “University of Dundee, Small-Polar-MMV Screening Library” (2021)
About 300 (0.45%) of roughly 67,000 compounds showed an effect of 50% or more. The list comes from a sample in which strong results are over-represented; it also holds similar structures and randomly drawn compounds.

biological target: Polyketide synthase Pks13 (Mycobacterium tuberculosis (strain ATCC 25618 / H37Rv)) (UniProt I6X8D2); assay: Mycobacterium tuberculosis Polyketide synthase 13 Thioesterase (PKS13); format: functional; parameters: scale not given: in the data most compounds retested in dose-response had high values; settings: 30 µM
Sequence (I6X8D2 whole entry): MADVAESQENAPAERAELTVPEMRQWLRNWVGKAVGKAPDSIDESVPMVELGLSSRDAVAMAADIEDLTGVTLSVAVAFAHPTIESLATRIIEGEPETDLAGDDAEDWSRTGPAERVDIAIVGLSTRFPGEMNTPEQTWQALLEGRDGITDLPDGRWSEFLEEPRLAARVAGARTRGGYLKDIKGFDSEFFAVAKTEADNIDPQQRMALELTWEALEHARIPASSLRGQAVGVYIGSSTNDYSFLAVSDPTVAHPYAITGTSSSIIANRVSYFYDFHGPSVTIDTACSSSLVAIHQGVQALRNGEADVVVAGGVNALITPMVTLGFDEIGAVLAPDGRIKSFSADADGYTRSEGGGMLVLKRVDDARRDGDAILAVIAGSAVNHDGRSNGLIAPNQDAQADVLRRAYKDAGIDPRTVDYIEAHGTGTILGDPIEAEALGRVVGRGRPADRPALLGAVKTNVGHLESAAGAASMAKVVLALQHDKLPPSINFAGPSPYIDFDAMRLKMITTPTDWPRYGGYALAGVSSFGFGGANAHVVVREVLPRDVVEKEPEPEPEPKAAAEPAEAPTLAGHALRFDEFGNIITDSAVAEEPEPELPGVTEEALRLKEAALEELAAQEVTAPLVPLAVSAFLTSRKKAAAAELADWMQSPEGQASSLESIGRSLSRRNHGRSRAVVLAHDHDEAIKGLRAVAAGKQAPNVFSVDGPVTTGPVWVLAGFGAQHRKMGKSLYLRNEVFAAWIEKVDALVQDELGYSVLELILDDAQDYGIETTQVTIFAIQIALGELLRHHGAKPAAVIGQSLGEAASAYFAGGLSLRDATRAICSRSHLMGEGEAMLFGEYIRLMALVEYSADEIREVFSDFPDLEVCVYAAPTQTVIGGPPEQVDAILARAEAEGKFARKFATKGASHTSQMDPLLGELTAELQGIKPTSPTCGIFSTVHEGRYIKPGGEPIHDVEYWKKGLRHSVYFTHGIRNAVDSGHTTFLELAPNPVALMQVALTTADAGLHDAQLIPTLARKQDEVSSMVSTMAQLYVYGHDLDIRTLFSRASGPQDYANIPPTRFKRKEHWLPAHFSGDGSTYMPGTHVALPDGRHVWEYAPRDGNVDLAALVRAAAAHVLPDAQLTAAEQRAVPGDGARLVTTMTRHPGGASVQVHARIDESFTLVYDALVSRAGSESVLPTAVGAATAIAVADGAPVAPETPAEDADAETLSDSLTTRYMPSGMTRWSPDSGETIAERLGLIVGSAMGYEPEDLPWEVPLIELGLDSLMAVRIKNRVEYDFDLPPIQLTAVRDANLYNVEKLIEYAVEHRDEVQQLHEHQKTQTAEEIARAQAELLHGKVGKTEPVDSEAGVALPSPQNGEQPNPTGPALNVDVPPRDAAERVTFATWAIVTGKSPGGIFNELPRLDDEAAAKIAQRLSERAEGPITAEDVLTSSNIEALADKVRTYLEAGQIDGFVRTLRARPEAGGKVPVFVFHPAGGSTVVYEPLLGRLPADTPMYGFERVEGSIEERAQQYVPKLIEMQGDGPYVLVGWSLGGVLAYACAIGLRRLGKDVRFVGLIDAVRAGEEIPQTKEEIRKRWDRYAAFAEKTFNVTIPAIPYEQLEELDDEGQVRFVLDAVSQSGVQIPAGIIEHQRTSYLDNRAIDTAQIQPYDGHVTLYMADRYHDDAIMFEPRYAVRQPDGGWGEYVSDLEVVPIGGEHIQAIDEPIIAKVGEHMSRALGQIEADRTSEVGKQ

Compound	Percent Effect [%]
O=C(Nc1cccnc1)[C@@H]1COC[C@H]2CN(C3CCCC3)C[C@H]21	-9.56
O=C(NC1CC1)[C@H]1C[C@H]2OCC[C@H]2N(Cc2cccnc2)C1	1.16
CC(C)c1n[nH]c(C(=O)Nc2cc[nH]n2)c1Br	-20
CS(=O)(=O)N1C[C@@H]2CC[C@H](C1)N(CCC(=O)NCc1ccco1)C2	-13.4
Cc1nc2c(c(N(C)C)n1)CCN(C(=O)c1ccc(N)nc1)C2	-0.177
Fc1ccc(CN2CCO[C@H]3[C@H](Oc4ccccn4)CC[C@@H]32)cc1	13.6
COc1ccc(C(=O)NC2CCN(c3ncccn3)CC2)cc1F	-18.2
Clc1cccc(-c2noc(CCN3CCN(c4ccncc4)CC3)n2)c1	-57.2
N#CCCCS(=O)(=O)N1CCC(CSc2ccccc2)C1 (stereo not given)	-31.5
Cc1cc(CN2C[C@@H]3COC[C@H](C(=O)N4CCCCO4)[C@@H]3C2)oc1C	-10.7
CC(C)CN1C(=O)CO[C@@H]2CN(C(=O)C3CCOC3)C[C@H]21 (stereo not given in full)	12.2
Cn1cc(CN2C[C@H]3CCN(C(=O)c4cscn4)C[C@H]3C2)cn1	-3.8
CNc1ncc(CN(C)C(=O)c2cccc(Cn3cccn3)c2)cn1	118
Oc1cccc(CN2C[C@H]3CC[C@@H]2CN(Cc2ccc(F)cc2)C3)c1	-36.6
O=C(O)[C@]12CCCN(Cc3ccccn3)[C@@H]1CCN(c1cnccn1)C2	95.4
CN1CCN(Cc2nc3ccccc3[nH]2)[C@H]2CS(=O)(=O)C[C@H]21	-21.3
Cc1nc(CC(=O)NCCN2CCC(c3ccccc3C)C2)cs1 (stereo not given)	5.3
Cc1cc(C(=O)NCc2cc(C)oc2C)no1	59.4
O=C1[C@@H]2CCN(CC3CCOCC3)C[C@@H]2OCCN1c1ccccc1	-30.7
CCOCCN1CCN([C@@H]2c3ccccc3C3(CCNCC3)[C@H]2O)CC1	82.6
CC(=O)N1CCC(NC(=O)c2cc(Cl)ccc2O)CC1	95.8
CCC(=O)N1CCN(Cc2cnc(C)nc2)[C@H]2CS(=O)(=O)C[C@H]21	-6.93
Cc1cc2c(N)nc(=O)n(CC(=O)Nc3cccc(Cl)c3)c2s1	11.9
CNc1cc(C)nc(NCc2cc(C)cc3c(C)c(C)[nH]c23)n1	13

Compound	Percent Effect [%]
CC(=O)N1CCCC1c1cccc(Cc2ccccc2F)n1 (stereo not given)	-41.9
COc1ccc2[nH]c(C[C@@H]3C[C@@H](C(C)C)[C@H](CN(C)C)C=C3C)nc2c1	1.51
Cc1nc(COC[C@@]23CCC[C@@H]2CN(CC2CCOCC2)C3)cs1	-23.1
O=C(NCC1CC1)[C@@H]1CCO[C@@H]2CCN(Cc3ccc(F)cc3)C[C@H]21	-0.289
Clc1ccc(-c2nnc([C@H]3CCN(C4CCCCC4)C3)o2)cc1	-3.49
O=C(OCC1CCN(c2ccccc2)C1)c1cscn1 (stereo not given)	62.9
CCOCCC(=O)N1CCc2cccc(S(=O)(=O)N3CCOCC3)c2C1	59.9
CN(C)C(=O)c1nc(-c2ccc(S(C)(=O)=O)cc2)c2ccccn12	48.7
O=C(NCCCO)c1cc(-c2cc[nH]n2)n2ccccc12	48.6
CNC(=O)c1cc2c(nc1N(C)C)CCN(C)CC2	-20.6
CCNc1ncc(-c2cc(-c3ccn(C)c3)nc(N)c2C#N)cn1	5.42
Cc1ccoc1C(=O)N1CC[C@@H]2CN(C3CCOCC3)CCO[C@@H]2C1	-13.2
c1cnc(N2CCOCC3(CCCN(CC4CC4)C3)C2)cn1 (stereo not given)	2.73
O=C(N1CCOCC1)[C@@]12CCO[C@@H]1CCN(CCN1CCCCC1)C2	-23.6
Cc1cnn(CC2CN(Cc3nnc(C(C)C)o3)CCO2)c1 (stereo not given)	-12.6
O=C(C1CC(=O)N(c2ccccc2Br)C1)N1CCCCCC1 (stereo not given)	-11.4
CCNc1nc(-c2cccnc2)c(-c2ccnc(NCCO)n2)s1	37.6
CCOc1cccc(NS(=O)(=O)c2cc(C(=O)O)cs2)c1	0.586
COC(=O)NCC(=O)NCC(C)(C)c1cccc(C(F)(F)F)c1	-4.12
O=C(c1cnn2ccccc12)N1CCCC(OCc2ccccn2)C1 (stereo not given)	-9.11
O=C(c1cscn1)N1C[C@@H](Oc2cccnc2)[C@H]2OCCC[C@H]21	29.5
Cn1cnc2c1C(COCC1CCOCC1)CN(C1CCOCC1)C2 (stereo not given)	-38
Cc1cc(CNC(=O)c2ccno2)c(C)o1	-13.1
COC(=O)c1sc2cccc(F)c2c1CNC(=O)C1CCOC1 (stereo not given)	68.2

Compound	Percent Effect [%]
O=C1[C@@H]2CN(Cc3cc4ccccc4o3)C[C@]2(C(=O)O)CN1CC1CC1	-17.7
COc1cccc(C(O)CN2CCN(c3cccc(C)c3)CC2)c1 (stereo not given)	0.857
O=C(CC1CC1)N1C[C@H]2CCN[C@H]2C1	1.79
CC(C)Nc1nc2c(cc1C(=O)NCC1CC1)CCNCC2	51.7
CC(C)[C@H](NC(=O)c1cccc(CCC(C)(C)O)c1)C(N)=O	5.12
O=C1CCCN1Cc1ncn2c1CN(C(=O)NC1CCCCC1)CCC2	29
CCCn1nnc(NCc2ccc(-c3ccc(Br)cc3)o2)n1	50.3
N#Cc1nccnc1N1CCC(CSc2ccccc2)C1 (stereo not given)	53.9
CCC(CC)C(=O)n1ccn(S(=O)(=O)c2ccc(C)cc2)c1=O	69.1
C[C@H]1C[C@H]2CN(S(=O)(=O)c3ccc(F)cc3)CC[C@@H]2O1	-20.4
Cc1cccc(OC2CCN(c3nccnc3C#N)CC2)n1	85.3
CN1CCN(C(=O)[C@@H]2CCO[C@@H]3CCN(c4ncccn4)C[C@@H]32)CC1	-7.46
CCOC(=O)[C@@H]1[C@@H](c2ccccc2)CN2CCN(C(C)=O)C[C@H]12	0.569
C/C(NC(=O)c1ccccn1)=C1\C(=O)C[C@@H]2[C@H]1C2(C)C	37.5
CC(C)N1Cc2cccc(NCC(=O)N(C)C3CCCCC3)c2C1	81.9
Cc1ccc2[nH]c(CO[C@H]3CN(C(=O)C4CC4)C[C@H]3F)nc2c1	17.3
Cc1cc(C(=O)N2C[C@H]3CC[C@@H]2CN(C(=O)c2ccncc2)C3)cs1	-6.64
CCN1CCc2cc(C(=O)N(C)C)c(NCC3CC3)nc2CC1	-12.5
Cc1cc(S(=O)(=O)Nc2cccc(I)c2)sc1C(=O)O	70
CC(C)c1nnc(CN2CCCC3(CC2)CN(C)C(=O)O3)o1 (stereo not given)	-10.9
NC(=O)CCSc1n[nH]c(-c2ccc3c(c2)CCC3)n1	-2.85
CC(C)c1ncc2c(n1)CN(CC1CCCCO1)CC2 (stereo not given)	-18.6
